The text below walks through data of the supplement of paper PMC7156485.

Conditions in all cases: concentration: 10 µM; 24 h
Assay [1] deals with HCC1569. Put plainly: cell number relative to DMSO (% of DMSO); higher = more cells (less growth inhibition / toxicity). Summed up: (§1)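 Treatment: HCC1569 and TDF cells, 800 per well in 384-well plates with RPMI and 10% FBS, were given compounds at 10 µM for 24 h at 37 °C, in triplicate. Readout: after 3.7% formaldehyde fixation, cells were stained with a rabbit anti-H1.0 antibody, an AlexaFluor 647 secondary and DAPI. Reported values are H1.0 nuclear intensity or cell number as percent of the plate control, taken as the median of replicates, with positional smoothing for HCC1569.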

The subject of assay [2] is TDF. The description is as above. Summed up: as §1
The subject of assay [3] is TDF. Put plainly: H1.0 immunofluorescence intensity relative to DMSO (% of DMSO); higher = stronger H1.0 induction, active = 120 or more. Summed up: as §1
The test system of assay [4] is HCC1569. Put plainly: H1.0 immunofluorescence intensity relative to DMSO (% of DMSO); higher = stronger H1.0 induction, active = 140 or more. The procedure, abridged: as §1

± gives the standard deviation of the averaged measurements.
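Wherever H1.0 immunofluorescence intensity relative to DMSO is given: TDF is a line of transformed human dermal fibroblasts of mesenchymal origin.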
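Wherever cell number relative to DMSO is given: TDF denotes transformed human dermal fibroblasts of mesenchymal origin.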

On to `C=C1CC2C(CCC3(C)C(=O)CCC23)C2(C)C=CC(=O)C=C12` (stereo not given) [Exemestane], for which the figures for the cell number with HCC1569 [1] and in the assay with TDF [2] were 101 and 97.4, respectively. Moreover, the H1.0 immunofluorescence intensity with TDF [3] is 98.1 (inactive); with HCC1569 [4], 102 (inactive).
Turning to `[Cl-].c1ccc2c(c1)[I+]c1ccccc1-2` [Diphenyleneiodonium chloride], the cell number in the assay with HCC1569 [1] amounted to 61.4; with TDF [2], 34. Further, the figures for the H1.0 immunofluorescence intensity in the assay with TDF [3] and in the assay on HCC1569 [4] were 123 (active) and 125 (inactive), respectively.
On to `NC(Cn1oc(=O)[nH]c1=O)C(=O)O` (single isomer, unassigned; (+)) [(+)-Quisqualic acid], for which the cell number came to 101 in the assay with HCC1569 [1] and 94.1 with TDF [2]. The H1.0 immunofluorescence intensity in the assay with TDF [3] was 93.9 (inactive); with HCC1569 [4] it was 103 (inactive).
Regarding `CCCN(CCC)C1CCc2c(F)ccc(O)c2C1.Cl` (stereo not drawn) [S(-)-UH-301 hydrochloride], the cell number in the assay with HCC1569 [1] came to 102; with TDF [2], 97.9. In addition, the H1.0 immunofluorescence intensity in the assay on TDF [3] was 98.7 (inactive); in the assay with HCC1569 [4], 96.3 (inactive).
In the case of `Cl.O=C1CCC2(O)C3Cc4ccc(O)c5c4C2(CCN3CC2CC2)C1O5` (stereo not given) [Naltrexone.HCl], the cell number in the assay on HCC1569 [1] was determined as 101; in the assay with TDF [2], 100. For the same compound, the H1.0 immunofluorescence intensity with TDF [3] was 90.5 (inactive); in the assay on HCC1569 [4] it was 99.8 (inactive).
With `CC1Cc2cc3c(cc2C(c2ccc(N)cc2)=NN1)OCO3` (stereo not given), the cell number was 98.9 in the assay on HCC1569 [1] and 112 in the assay with TDF [2]. Besides, the values for the H1.0 immunofluorescence intensity in the assay on TDF [3] and in the assay with HCC1569 [4] were 103 (inactive) and 98.2 (inactive), respectively.
With `Cl.OCc1cnc[nH]1` [4-Imidazolemethanol hydrochloride], the figures for the cell number with HCC1569 [1] and in the assay on TDF [2] were 99.6 and 102, respectively. Besides, the results for the H1.0 immunofluorescence intensity in the assay with TDF [3] and in the assay with HCC1569 [4] were 93.3 (inactive) and 94.1 (inactive), respectively.
The matching figures for `CC(C)CC1C(=O)N2CCCC2C2(O)OC(NC(=O)C3C=C4c5cccc6[nH]c(Br)c(c56)CC4N(C)C3)(C(C)C)C(=O)N12.CS(=O)(=O)O` (stereo not given) [Bromocriptine mesylate]: 99.5 ± 2.3, 102.8 ± 0.3, 94.1 (inactive) and 102 (inactive).
Regarding `CN(C)C(=O)Oc1cccc([N+](C)(C)C)c1.[Br-]` [Neostigmine bromide], the cell number in the assay with HCC1569 [1] is 107; in the assay with TDF [2] it was 98.4. The results for the H1.0 immunofluorescence intensity in the assay on TDF [3] and in the assay with HCC1569 [4] were 89.5 (inactive) and 89.4 (inactive), respectively.
For `CC1OC(OC2CC(O)C3(CO)C4C(O)CC5(C)C(C6=CC(=O)OC6)CCC5(O)C4CCC3(O)C2)C(O)C(O)C1O` (single isomer, unassigned; (-)) [(-)-Ouabain], the figures for the cell number in the assay with HCC1569 [1] and in the assay with TDF [2] were 49.5 ± 1.9 and 42.1 ± 1.4, respectively. The figures for the H1.0 immunofluorescence intensity in the assay with TDF [3] and in the assay on HCC1569 [4] were 119 (inactive) and 130 (inactive), respectively.
The matching figures for `C=C(C)C1Cc2c(ccc3c2OC2COc4cc(OC)c(OC)cc4C2C3=O)O1` (stereo not given) [Rotenone]: 59.7 ± 1.6, 16.2 ± 0.54, 147 (active) and 178 (active).
For the compound `CCN(CC)C(=O)NC1C=C2c3cccc4[nH]cc(c34)CC2N(C)C1.O=C(O)C=CC(=O)O` (stereo not drawn) [R(+)-Lisuride hydrogen maleate], the cell number in the assay with HCC1569 [1] stood at 103; in the assay with TDF [2] it was 117. Also, the H1.0 immunofluorescence intensity is 91.4 (inactive) in the assay with TDF [3] and 92.7 (inactive) in the assay on HCC1569 [4].
The matching figures for `CC1=C(O)C(=O)C=C2C1=CC=C1C2(C)CCC2(C)C3CC(C)(C(=O)O)CCC3(C)CCC12C` (stereo not given) [Celastrol]: 38, 64, 120 (inactive) and 114 (inactive).
The matching figures for `CN(C)C(=O)Oc1cccc([N+](C)(C)C)c1.COS(=O)(=O)[O-]`: 109, 103, 97.7 (inactive) and 98.3 (inactive).
In the case of `Br.Br.CN(C)CCN(C)CCc1ccc(Cl)c(Cl)c1`, the results for the cell number in the assay on HCC1569 [1] and with TDF [2] were 96.6 and 102, respectively. Further, the results for the H1.0 immunofluorescence intensity with TDF [3] and in the assay on HCC1569 [4] were 102 (inactive) and 110 (inactive), respectively.
The matching figures for `COc1cc(C=C(C#N)C#N)cc(O)c1O` [Tyrphostin AG 34]: 102, 97.9, 96.3 (inactive) and 114 (inactive).
The matching figures for `C1CCc2nnnn2CC1` [Pentylenetetrazole]: 102, 113, 99 (inactive) and 98.1 (inactive).
The matching figures for `CC1OC(C[N+](C)(C)C)CS1.[I-]` (stereo not given) [OXA-22 iodide]: 99.8, 116, 97.2 (inactive) and 95.2 (inactive).
On to `COCC1OC(=O)c2coc3c2C1(C)C1=C(C3=O)C2CCC(=O)C2(C)CC1OC(C)=O` (stereo not given) [Wortmannin], for which the cell number with HCC1569 [1] came out at 43.3; with TDF [2], 91.8. Further, the H1.0 immunofluorescence intensity was 90.9 (inactive) with TDF [3] and 140 (inactive) in the assay with HCC1569 [4].
The matching figures for `C[N+]1(C)C2CC(OC(=O)C(CO)c3ccccc3)CC1C1OC12.O=[N+]([O-])[O-]` (single isomer, unassigned; (-)) [(-)-Scopolamine methyl nitrate]: 99.7, 98.7, 93.1 (inactive) and 106 (inactive).
The matching figures for `C[N+]1(C)CCN(c2ccccc2)CC1.[I-]` [1,1-Dimethyl-4-phenyl-piperazinium iodide]: 99, 93, 95.8 (inactive) and 109 (inactive).
The matching figures for `CC=C1CC(C)C(C)(O)C(=O)OCC2=CCN3CCC(OC1=O)C23` (stereo not given) [Senecionine]: 98.6, 101, 108 (inactive) and 91.8 (inactive).
`CCn1cc(C(=O)O)c(=O)c2cc3c(cc21)OCO3` [Oxolinic acid]: the results for the cell number in the assay on HCC1569 [1] and in the assay with TDF [2] were 100 and 109, respectively. The results for the H1.0 immunofluorescence intensity with TDF [3] and in the assay on HCC1569 [4] were 104 (inactive) and 101 (inactive), respectively.
Turning to `CCCCCCCCCCCCCCC(Br)C(=O)O` (stereo not given) [2-bromohexadecanoic acid], the cell number in the assay with HCC1569 [1] stood at 109; in the assay on TDF [2], 107. For the same compound, the H1.0 immunofluorescence intensity in the assay on TDF [3] was 91.6 (inactive); in the assay on HCC1569 [4] it was 94.5 (inactive).
`CC1=C2C3OC(=O)C(C)C3CCC2(C)C=CC1=O` (stereo not given) [Santonin]: the figures for the cell number in the assay with HCC1569 [1] and in the assay with TDF [2] were 103 and 97.9, respectively. In addition, the results for the H1.0 immunofluorescence intensity with TDF [3] and with HCC1569 [4] were 95.5 (inactive) and 92.6 (inactive), respectively.
